According to PubChem BioAssay (NCI):
Compounds without any hit were thinned out: in the full panel of roughly 79,000, 15% have a hit. Activity calls are given as the source filed them. No stated cut-off is given here; in the data, active means growth inhibition above about 70%; inactive means the rest.

Assay: NCI Yeast Anticancer Drug Screen. Data for the mlh1 rad18 strain (AID 175)
Conditions: S. cerevisiae mlh1 rad18 strain growth inhibition; at 50.0 µM (retest, dose inferred, filed as 5.0); hits give high values
Outline: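 Compound-treated yeast growth, normalised to vehicle controls. Strain bears defined DNA repair mutations.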

Compound | growth inhibition
O=[N+]([O-])c1ccc(N2N=NC(CN3CCOCC3)C2N2CCOCC2)cc1 (centres undefined) | 47% (inactive)
FC(F)(F)c1ccccc1NC(=S)SCc1ccco1 | 57% (inactive)
O=C(c1ccc(Cl)cc1)C1N=NCC1c1ccccc1 (centres undefined) | 53% (inactive)
COc1cc(C2c3cc4c(cc3[C@@H](OCCN)[C@H]3COC(=O)C23)OCO4)cc(OC)c1O (some centres undefined) | 68% (inactive)
CC(C)(C)c1cc2c(c(C(C)(C)C)c1O)CC(=O)O2 | 84% (active)
CCCCCCCCCCCCCCCCCCSSCCCCCCCCCCCCCCCCCC | -7% (inactive)
c1ccc2c(c1)OCC(CNCCNCC1COc3ccccc3O1)O2 (centres undefined) | 74% (active)
CC(=O)C(C(C)=O)C1C=CC=CC=C1 | 92% (active)
c1ccc2c(c1)ccc1c[n+]3c4ccccc4ccc3n12 | 91% (active)
CC(=O)C(=C(I)I)c1ccccc1 | 80% (active)
O=C1c2ccccc2CN1Cc1ccc(Cl)c(Cl)c1 | 91% (active)
CC1CC(N)=NC1C(=O)NCCC#N (centres undefined) | 11% (inactive)
CC(=O)CC(C)=NCCN=C(C)CC(C)=O.[Pd] | 74% (active)
CCOc1ccccc1NC1=C(Cl)C(=O)c2ccccc2C1=O | 97% (active)
CCN1C2=NCCN2S(=O)(=O)c2ccccc21 | 13% (inactive)
O=C(Cc1nc2ccccc2s1)C(=O)Nc1ccc(Cl)cc1 | 7% (inactive)
O=C(CCn1[nH]c(=O)c(Cl)c(Cl)c1=O)NNc1ccc([N+](=O)[O-])cc1[N+](=O)[O-] | 17% (inactive)
COc1cccc(C2c3cc4c(cc3OC(NNc3ccccc3)C2C)OCO4)c1OC (centres undefined) | 93% (active)
COc1ccc(-c2cc3ccccc3c(=O)n2Cc2ccccc2)cc1 | 66% (inactive)
CN(C)CCCNCC(=O)Nc1ccc(S(=O)(=O)c2ccc(NC(=O)CNCCCN(C)C)cc2)cc1 | 96% (active)

Compound | growth inhibition
O=C1NN=C(c2ccc(Cl)cc2)CC1C1C(=O)N(c2ccccc2)N=C1c1ccccc1 (centres undefined) | 96% (active)
Cc1ccc(S(=O)(=O)NCCSSCCNS(=O)(=O)c2ccc(C)cc2)cc1 | 96% (active)
O=C(CC(=O)c1ccccc1)CC(=O)c1ccccc1Br | 96% (active)
Nc1ncc2ccccc2c1-c1ccc(NC(=O)CCCl)cc1 | 55% (inactive)
CC1=NC(=Cc2cccc(Cl)c2)C(=O)N1n1c(-c2ccccc2)nc2ccccc2c1=O | 81% (active)
CCCOC(=O)CCCC(=O)N(CC)CC | -11% (inactive)
C=C1C(=O)[C@@]23CC[C@H]4[C@@](C)(CCC[C@@]4(C)C(=O)OC)[C@@H]2CC[C@]1(O)C3 | 99% (active)
CCCCN(CCCC)CCC(=O)c1ccc2c(ccc3ccccc32)c1 | 99% (active)
CC1CCC2(C)C(CC=C(C=O)C2(O)C=O)C12CO2 (centres undefined) | 99% (active)
CN(C)CC1CC/C(=C\c2ccc(Cl)c(Cl)c2)C1=O (centres undefined) | 99% (active)
CCS(=O)(=O)c1ccc(NC(=O)OC2CCCCCCC2)cc1 | 90% (active)
CC(=O)OC1CCCCCCCCCCC12OCCO2 (centres undefined) | 96% (active)
CC(=O)OCc1cc2c(s1)C(=O)c1sccc1C2=O | 89% (active)
O=C1C=CC(=O)c2nc3ccccc3nc21 | 97% (active)
Cc1ccccc1C1c2c(C)cccc2C(=O)CC1CC(=O)O (centres undefined) | 83% (active)
CCOC(=O)c1c(N)sc2c1CCCCC2 | -88% (inactive)
CCCCC(O)CCCC | 25% (inactive)
Nc1nn2c(C(Br)Br)cc(C(Br)Br)nc2c1[N+](=O)[O-] | 100% (active)
COC(=O)c1n[nH]c(C(C)C)c1N=NN(C)C | 96% (active)
